Results filed as inconclusive are left out. Where a call stands in place of a potency, no number is given. Active and inactive are the calls of the source. Unless noted, calls come from the whole dose curve; as a rule, active = well fitted curve in either direction with a large enough effect (not every such curve was filed as active); inconclusive = small, poorly fitted or top-dose-only effect, or another doubt; inactive = flat fitted curve, though single readings scatter.
These compounds were tested against Mitogen-activated protein kinase 10 (Mus musculus) (UniProt Q61831) (assay: JNK3 AlphaScreen Assay (AID 530;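 note: kinase came from lysate of stimulated human HepG2 cells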; note: potency is the fitted concentration of half-maximal effect)). Details: JNK3 lysate, c-Jun phosphorylation; series mostly up to 57.1 µM.
Method in brief: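 JNK3 came from HepG2 lysates pre-activated with IL-1beta and TNF-alpha and phosphorylated biotinylated GST-cJun (1-79) at 10 uM ATP, pH 7.6, room temperature. Compounds were titrated. AlphaScreen signal used anti-phospho-cJun (Ser73) antibody.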

| Compound | Potency |
| --- | --- |
| CCN1CCN(C(=O)N[C@H](C(=O)N[C@@H]2C(=O)N3C(C(=O)O)=C(CSc4nnnn4C)CS[C@@H]23)c2ccc(O)cc2)C(=O)C1=O | inactive |
| CCOC(=O)C1=C(C)NC(=S)NC1c1cccc(O)c1 (centres undefined) | inactive |
| O=c1c(O)c(-c2ccc(O)c(O)c2)oc2cc(O)ccc12 | 12.6 µM (active) |
| Nc1nc2c(c(=O)[nH]1)N(C=O)[C@H](CNc1ccc(C(=O)N[C@@H](CCC(=O)O)C(=O)O)cc1)CN2 | inactive |
| Cc1cc(O)c2c(c1)C(=O)c1cccc(O)c1C2=O | inactive |
| CN(N=O)C(=O)N[C@H]1C(O)OC(CO)[C@@H](O)[C@H]1O (some centres undefined) | inactive |
| c1coc(CNc2ncnc3nc[nH]c23)c1 | inactive |
| O=C(O)C=Cc1ccc(Cn2ccnc2)cc1 | inactive |
| COc1ccc([C@@H]2CNC(=O)C2)cc1OC1CCCC1 | inactive |
| COc1ccc2c(c1OC)C(=O)OC2[C@H]1c2c(cc3c(c2OC)OCO3)CCN1C (some centres undefined) | inactive |
| CN(C)CC[C@H](c1ccc(Cl)cc1)c1ccccn1 | inactive |
| CC(C)[C@H](CO)Nc1nc(Nc2cccc(Cl)c2)c2ncn(C(C)C)c2n1 | inactive |

What follows are compounds tested against 3',5'-cyclic-AMP phosphodiesterase 4B (Homo sapiens) (UniProt Q07343) (assay: qHTS Assay for Inhibitors of PDE-IV (AID 607; active = well fitted activation curve with a large enough effect in the main read-out, with a control signal flat, not every such curve was filed as active)). Details: HEK293 ACTOne CNG channel cells, membrane potential fluorescence; series mostly up to 22.9 µM.
Method in brief: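 HEK293 ACTOne cells with CNG channel (1000/well), endogenous PDE4; membrane potential dye, compounds up to 22.9 uM final. Fluorescence Ex 535/Em 590; RO 20-1724 (100 uM final) as reference.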

3',5'-cyclic-AMP phosphodiesterase 4B (Homo sapiens), sequence (Q07343 whole entry, looked up): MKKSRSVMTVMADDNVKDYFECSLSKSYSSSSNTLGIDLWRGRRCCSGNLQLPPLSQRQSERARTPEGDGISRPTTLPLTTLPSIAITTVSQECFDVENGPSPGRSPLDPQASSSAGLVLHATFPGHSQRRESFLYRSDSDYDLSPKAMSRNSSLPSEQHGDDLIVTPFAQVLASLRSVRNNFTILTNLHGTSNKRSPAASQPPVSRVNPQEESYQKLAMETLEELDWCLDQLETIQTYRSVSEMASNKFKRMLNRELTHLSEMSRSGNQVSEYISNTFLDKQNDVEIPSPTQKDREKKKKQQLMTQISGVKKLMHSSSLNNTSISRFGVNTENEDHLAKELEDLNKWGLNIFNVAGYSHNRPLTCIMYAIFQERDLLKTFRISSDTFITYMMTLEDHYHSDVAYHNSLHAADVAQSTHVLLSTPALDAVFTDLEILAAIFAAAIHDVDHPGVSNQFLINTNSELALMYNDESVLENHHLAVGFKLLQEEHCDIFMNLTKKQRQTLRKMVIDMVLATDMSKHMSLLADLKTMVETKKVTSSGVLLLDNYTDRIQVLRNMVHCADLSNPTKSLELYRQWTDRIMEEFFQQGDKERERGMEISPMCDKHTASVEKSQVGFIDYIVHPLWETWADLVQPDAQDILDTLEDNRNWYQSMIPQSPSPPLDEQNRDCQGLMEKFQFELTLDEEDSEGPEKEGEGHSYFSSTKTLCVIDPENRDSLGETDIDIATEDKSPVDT

| Compound | outcome |
| --- | --- |
| CCN1CCN(C(=O)N[C@H](C(=O)N[C@@H]2C(=O)N3C(C(=O)O)=C(CSc4nnnn4C)CS[C@@H]23)c2ccc(O)cc2)C(=O)C1=O | inactive |
| O=c1c(O)c(-c2ccc(O)c(O)c2)oc2cc(O)ccc12 | inactive |
| Nc1nc2c(c(=O)[nH]1)N(C=O)[C@H](CNc1ccc(C(=O)N[C@@H](CCC(=O)O)C(=O)O)cc1)CN2 | inactive |
| CN(N=O)C(=O)N[C@H]1C(O)OC(CO)[C@@H](O)[C@H]1O (some centres undefined) | inactive |
| c1coc(CNc2ncnc3nc[nH]c23)c1 | inactive |
| COc1cc2c(cc1O)CCC1C2CC[C@@]2(C)C1CC[C@@H]2O (some centres undefined) | inactive |
| O=C(O)C=Cc1ccc(Cn2ccnc2)cc1 | inactive |
| CN1[C@H]2CC(OC(=O)[C@@H](CO)c3ccccc3)C[C@H]1[C@H]1O[C@H]12 (some centres undefined) | inactive |
| COc1ccc2c(c1OC)C(=O)OC2[C@H]1c2c(cc3c(c2OC)OCO3)CCN1C (some centres undefined) | inactive |
| CC(Oc1ccc(O)cc1)(P(=O)(O)O)P(=O)(O)O | inactive |
| CN(C)CC[C@H](c1ccc(Cl)cc1)c1ccccn1 | inactive |
| CC(C)[C@H](CO)Nc1nc(Nc2cccc(Cl)c2)c2ncn(C(C)C)c2n1 | inactive |

Reference: PubChem BioAssay (NCATS)
